Screening data as filed in PubChem.
Rows were chosen to be rich in hits. Some 17% of all compounds tested hit in one or more screens of this group.
HepG2 viability – counter-screen for TGF-b inhibitors: cytotoxicity in HepG2 cells | HepG2 CAGA-GFP viability, ATP luminescence, 18 h | Potency, µM (highest dose often 46.1 µM), for the others: at the highest dose activity change, negative = cytotoxicity, most hits filed as cytotoxic | 410,000 compounds, 0.76% hits | AID 588856
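CellTiter-Glo luminescence gave cytotoxicity after 18 hours at 37 degrees C. The cells were HepG2 CAGA-GFP in 1% FBS DMEM, stimulated with 500 pg/mL TGF-beta after compound addition. %Activity was normalised to no-cell wells (complete cell-killing) and DMSO (no toxicity), and curves were fitted and classified.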
TGFb inhibitor – inhibitors of TGF-b signaling; 410,000 compounds, 1.2% hits; Potency, µM (titrated, usually from 46.1 µM), without a hit: top-dose activity, negative = inhibition, actives largely listed as inhibitors; AID 588855; HepG2 CAGA-GFP TGF-b/SMAD3 reporter, GFP fluorescence, 18 h; TGF-beta stimulated, 500 pg/mL final; note: % is set by controls: 0 for no effect and ±100 for the full control effect; nearly all actives have a fitted effect of over 65% in size
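Smad-responsive CAGA-GFP expression was quantified in HEPG2 cells exposed to compounds and 500 pg/mL final TGF-beta for 18 h at 37 degrees C; unstimulated wells defined full inhibition.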
TDP1 cell CPT – growth inhibition of DT40 Tdp1-/-;hTDP1 cells with camptothecin (screen for TDP1 inhibitors). chicken DT40 Tdp1-/-;hTDP1 cells + 20 nM CPT, ATP luminescence, 48 h. Potency, µM (doses to about 46.2 µM), for the others: at the highest dose activity change, negative = growth inhibition, hits mostly inhibitors. 420,000 compounds, 12% hits; note: % is set by controls: 0 for no effect and ±100 for the full control effect; nearly all actives have a fitted effect of over 55% in size
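Cell growth measured by CellTiter-Glo luminescence after a minimum 48 h, 37 C compound exposure with 20 nM CPT in Tdp1-knockout DT40 cells stably expressing hTDP1, seeded 400/well; qHTS titration format.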
HT1080-NT tox – kills 2HG-producing HT-1080-NT fibrosarcoma cells; HT-1080-NT fibrosarcoma viability, CellTiter-Glo ATP luminescence, 48 h; Potency, µM (highest dose often 46.1 µM), for inactives: at the highest dose activity, negative = less viability, most hits filed as cytotoxic; 360,000 compounds, 1.6% hits; AID 686970;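 note: NT is the 2HG producing partner of a matched IDH1 knockdown line; 0% = DMSO-treated cells and -100% = media-only wells without cells; nearly all actives have a fitted effect of over 55% in size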
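Viability of the 2HG-overproducing fibrosarcoma line after 48 hours of compound exposure at 37 degrees C was determined by luminescence with CellTiter-Glo, and concentration-effect curves were then fitted and categorized.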
HT1080 IDH1KD tx – toxicity to HT-1080 IDH1 knockdown cells (counter line) | HT-1080 IDH1 knockdown viability, ATP luminescence, 48 h | Potency, µM (titrated, usually from 46.1 µM), for the others: at the top dose activity, negative = toxicity, actives largely listed as cytotoxic | 360,000 compounds, 2% hits | AID 686971;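 note: 0% = DMSO wells and -100% = cell-free medium wells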
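In this qHTS, HT-1080 cells depleted of IDH1 are exposed for 48 h at 37 °C to compound titrations. Toxicity is scored from CellTiter-Glo luminescence, with DMSO as full viability and medium alone as none.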
DT40 TDP1 no CPT – qHTS for Inhibitors of human tyrosyl-DNA phosphodiesterase 1 (TDP1): qHTS in cells in absence of CPT | DT40 Tdp1-/- hTDP1 cells, no CPT, ATP luminescence, 48 h | Potency, µM (highest dose often 46.2 µM), for the others: at the highest dose activity change, negative = growth inhibition, usual class: inhibitors | 420,000 compounds, 15% hits; note: % is set by controls: 0 for no effect and ±100 for the full control effect; nearly all actives have a fitted effect of over 55% in size
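Seeded 400 DT40-hTDP1 cells/well (vehicle DMSO, no 20 nM CPT); pinned compounds; ≥48 hr at 37 °C; CellTiter-Glo luminescence as viability measure.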
* hit, by the source's call; ? = inconclusive; . = no result given. Calls come from the whole dose curve; as a rule, active = well fitted curve in the direction sought with a large enough effect; inconclusive = small, poorly fitted or top-dose-only effect, or another doubt; inactive = no such curve, though single readings can be large; an effect the other way counts as inactive or inconclusive. Potency is the fitted concentration of half-maximal effect.

SMILES	HepG2 viability	TGFb inhibitor	TDP1 cell CPT	HT1080-NT tox	HT1080 IDH1KD tx	DT40 TDP1 no CPT
Cc1cc(C(=O)CCC(=O)N2CCN(c3ccccc3O)CC2)c(C)s1	-9%	-21%	?	-9%	-18%	?
CC(=O)Nc1ccc(CN2C(=O)C(CCc3ccccc3)ON=C2c2cnccn2)cc1 (stereo unspecified)	-2%	-2%	?	-8%	-6%	?
O=C1CC(C(=O)N2CCN(c3ccccn3)CC2)CN1Cc1ccccc1Cl (stereo unspecified)	4%	11%	-2%	6%	6%	-3%
COc1ccc(N2CCN(C(c3ccccc3)c3nnnn3Cc3ccccc3)CC2)cc1 (stereo unspecified)	0%	2%	?	.	.	16µM*
CCOC(=O)c1ccccc1NC(=O)CN1C(=O)CCS(=O)(=O)c2ccccc21	0%	-5%	23µM*	-6%	6%	21µM*
COc1ccc(CCNC(=O)C2CC3Cn4c(nc5cc(Cl)c(Cl)cc54)C3N2C)cc1 (stereo unspecified)	-5%	-1%	21µM*	0%	1%	?
COC(=O)c1[nH]c2ccccc2c1CN1CCOCC1	0%	-3%	-3%	-1%	1%	4%
O=C(CN1CCCCCCC1)N/N=C/c1ccc([N+](=O)[O-])o1	20µM*	13µM*	?	-14%	-29%	?
Cc1ccc(CNc2ccc3c(c2)ncn3C)cc1	-1%	-1%	-12%	7%	0%	-16%
COc1ccc(-c2nc(C#N)c(N3CCC(C)CC3)o2)cc1	-23%	-10%	?	13%	28%	13µM*
C=CC(C)(O)CC/C=C(\C)CCC=C(C)C (stereo unspecified)	.	.	5%	.	.	-12%
CC(=O)/C=N/Nc1ccccc1	-93%	22µM*	-18%	?	29%	-8%
CC1CCCCN1C(=O)Cn1c(SCC(=O)N(C)c2ccccc2)nc2ccccc21 (stereo unspecified)	-3%	5%	?	.	.	?
CCOC(=O)COc1ccc(/C=C/[N+](=O)[O-])c(OCC(=O)OCC)c1	-64%	?	12µM*	7.9µM*	5.6µM*	21µM*
O=C(CSc1nnc(CNc2ccc(F)cc2)o1)N1CCN(C(=O)c2ccco2)CC1	10%	-1%	?	-1%	5%	-15%
O=S(=O)(Nc1ccc(S(=O)(=O)N2CCCC2)cc1)c1ccccc1Br	3%	-8%	-6%	-1%	0%	0%
c1ccc2c(-c3cncc4ccccc34)cncc2c1	-15%	-5%	?	?	?	?
O=[N+]([O-])/C(C(=C(Cl)Cl)N1CCN(Cc2ccccc2)CC1)=C1\NCCN1Cc1ccc(Cl)nc1	-24%	-8%	?	-11%	-6%	15µM*
CN(C)c1ccc(C(C[N+](=O)[O-])c2c(N)n(C)c(=O)n(C)c2=O)c(F)c1C#N (stereo unspecified)	11µM*	?	2.3µM*	?	?	2.1µM*
COC(=O)CSc1nnc2n1C(C)(C)Cc1ccccc1-2	-3%	4%	-1%	9%	5%	10%
COC(=O)c1ccc2nc(-c3ccccc3)c(Cc3ccsc3)n2c1	-12%	-10%	21µM*	?	-27%	?
Cc1nc(N2CCN(Cc3ccc4c(c3)OCO4)CC2)c2oc3ccccc3c2n1	-15%	?	7.3µM*	?	?	9.2µM*
Cc1ccc(S(=O)(=O)N2[C@@H](c3cccc(Cl)c3)C(C(=O)OC(C)(C)C)=CC[C@H]2c2ccc(C(C)C)cc2)cc1	4%	0%	?	16%	1%	15µM*
COc1cccc(NC(=O)c2ccc3c(c2)CCN3S(C)(=O)=O)c1	-22%	5%	?	-7%	1%	?
COc1ccc(OCc2cc(C(=O)NC(C)Cn3cncn3)no2)c(Cl)c1 (stereo unspecified)	-16%	-14%	3%	-2%	0%	4%
SMILES	HepG2 viability	TGFb inhibitor	TDP1 cell CPT	HT1080-NT tox	HT1080 IDH1KD tx	DT40 TDP1 no CPT
COc1cccc(N2CCN(C(=O)c3ccc4nc[nH]c4c3)CC2)c1	-7%	-10%	-13%	-4%	2%	10%
CCOc1ccc(C(=O)NCC(=O)N2CCc3ccccc3C2)cc1OCC	-2%	0%	-7%	-3%	9%	0%
O=C(CSc1nnc(SCc2ccccc2)s1)N/N=C/c1c[nH]c2ccccc12	-16%	-17%	2%	-1%	-17%	-18%
Oc1c(Br)cc(Br)cc1/C=N/Nc1ccc(Cl)nn1	-18%	-5%	?	-7%	-25%	2.9µM*
COc1cccc(Nc2ncc3nc(C)c(=O)n(C[C@H]4CCCO4)c3n2)c1	.	.	-7%	.	.	-9%
CC(C)(C)N(Cc1ccccc1)C(=O)CSc1nnc(CNc2ccc(F)cc2)o1	-10%	-25%	11µM*	-4%	?	?
CCCOc1ccc(CNC(=O)C(C)n2nc(C)n3c(cc4occc43)c2=O)cc1 (stereo unspecified)	-12%	.	-23%	.	.	-29%
O=C1[C@@H]2CSCN2C(=O)CN1Cc1ccc(F)cc1	-27%	0%	-7%	11%	-1%	3%
CCCCCCSc1ccc([C@@H]2[C@H]3C(=O)N(CC)C(=O)[C@H]3[C@]3(C(=O)OC)CCCCN23)cc1OC	-26%	-8%	21µM*	17%	2%	?
O=C(C1=C(Nc2ccccc2)c2ccccc2S(=O)(=O)N1)c1ccccc1	2%	2%	?	-4%	7%	?
